# Measured values: PubChem BioAssay (NCATS)
# Records with an inconclusive call do not appear. A call without a number means that no potency is given here. The source made the active and inactive calls. Unless noted, the call rests on the fitted dose curve; in most records, active means well fitted curve in the direction sought with a large enough effect; inconclusive means small, poorly fitted or top-dose-only effect, or another doubt; inactive means no such curve, though single readings can be large; an effect the other way counts as inactive or inconclusive.
# Assays:
# [1] = Cell Viability - SK-N-SH (AID 435; calls by dose curve;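 further: potency means the concentration at half of the fitted maximal effect; compound exposure lasted 40 h at 37 °C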); conditions: SK-N-SH neuroblastoma cell viability qHTS
# Method in brief: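 CellTiter-Glo ATP luminescence, 20 min RT read; cells pre-plated 5 hr, compound 40 hr at 37 °C, 1500 cells/well, complete medium. Normalized DMSO = 0, 100 uM tamoxifen = 100% inhibition; Hill-fit AC50.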
# [2] = Cell Viability - N2a (AID 540); conditions: N2a mouse neuroblastoma cell viability; series mostly up to 92.2 µM; further: nearly all actives have a fitted effect of over 45% in size
# Method in brief: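 Mouse neuroblastoma N2a cells, 1500/well, exposed to compounds 40 h at 37 °C in complete medium. Viability measured as cellular ATP by CellTiter-Glo luminescence; AC50 from Hill fits of concentration-response.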
# [3] = Cell Viability - NIH 3T3 (AID 541); conditions: NIH 3T3 cell viability, qHTS; series mostly up to 92.2 µM; further: nearly all actives have a fitted effect of over 25% in size
# Method in brief: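 Mouse NIH 3T3 fibroblasts, 1000 cells/well, rested 5 hr at 37 °C, then exposed to compound for 40 hr at 37 °C in complete medium. Viability read as intracellular ATP by CellTiter-Glo luminescence; AC50 from Hill-equation fits of concentration-response data.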
# [4] = Cell Viability - HUV-EC-C (AID 542); conditions: HUV-EC-C endothelial cell viability, qHTS; series mostly up to 92.2 µM; further: nearly all actives have a fitted effect of over 35% in size
# Method in brief: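 HUV-EC-C human vascular endothelial cells, 1000/well, exposed to compound for 40 hr at 37 °C in complete medium. Intracellular ATP was read by CellTiter-Glo luminescence. AC50 came from Hill-equation fits of concentration-response data.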
# [5] = Cell Viability - H-4-II-E (AID 543); conditions: H-4-II-E rat hepatoma viability; series mostly up to 92.2 µM; further: nearly all actives have a fitted effect of over 35% in size
# Method in brief: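 Rat hepatoma H-4-II-E cells, 1500 per well, treated 40 h at 37 °C in complete medium. Cellular ATP read by CellTiter-Glo luminescence; AC50 from Hill fits of concentration-response.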
# [6] = Cell Viability - SH-SY5Y (AID 544); conditions: SH-SY5Y neuroblastoma cell viability; series mostly up to 92.2 µM; further: nearly all actives have a fitted effect of over 55% in size
# Method in brief: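 SH-SY5Y human neuroblastoma cells (1500/well) incubated 5 h, then compound-treated 40 h at 37 °C in complete medium. Viability read as intracellular ATP by CellTiter-Glo luminescence after 20 min; AC50 from Hill-equation fits of qHTS concentration-response.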
# [7] = Cell Viability - Renal Proximal Tubule (AID 545); conditions: renal proximal tubule cells viability, primary cells of rat origin; series mostly up to 91.7 µM; further: nearly all actives have a fitted effect of over 40% in size
# Method in brief: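 Rat kidney proximal tubule cells, freshly isolated; 1000 cells/well, 5 hr settle, compound 40 hr 37 °C. CellTiter-Glo 20 min RT, luminescence read. AC50 by standard Hill fit.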
# [8] = Cell Viability - Mesenchymal (AID 546); conditions: mesenchymal cells viability, qHTS; series mostly up to 91.7 µM;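 further: cells exposed to compound for 40 hours before reading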
# Method in brief: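 Human kidney mesenchymal cells from normal renal glomeruli, 1000 cells/well, rested 5 hr at 37 °C, then treated 40 hr at 37 °C in complete medium. Cellular ATP read by CellTiter-Glo luminescence; AC50 from Hill-equation fits.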
# [9] = target: Peroxisome proliferator-activated receptor gamma (Homo sapiens) (UniProt P37231); experiment: qHTS assay for small molecule agonists of peroxisome proliferator-activated receptor gamma signaling (AID 588536; active means well fitted curve in the direction sought with a large enough effect in the signal ratio, with a control signal flat, not every such curve was filed as active; the % refers to the signal ratio); conditions: HEK293 PPARg-UAS-bla, beta-lactamase ratio, 16 h, percent of rosiglitazone response, DMSO as zero; series mostly up to 76.7 µM
# Method in brief: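 Test agents, titrated, stimulated HEK293 UAS-bla cells overnight (16 h, 37 C). Substrate CCF4 was then added for two hours at room temperature before fluorescence reading.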
# [10] = target: Vitamin D3 receptor (Homo sapiens) (UniProt P11473); experiment: qHTS assay for small molecule antagonists of vitamin D receptor signaling (AID 588541; calls by dose curve;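 further: receptor activated by calcitriol during compound treatment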); conditions: HEK293T VDR-UAS-bla, beta-lactamase ratio, antagonist mode; series mostly up to 76.7 µM
# Method in brief: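 VDR-UAS-bla HEK293T cells in 2% charcoal-stripped FBS were stimulated with 1-alpha,25-dihydroxyvitamin D3 (3 nM final) plus compound for 16 h at 37 C. The beta-lactamase CCF4 readout was normalized to 50 nM agonist and DMSO, and Hill fits gave IC50.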
# [11] = target: Vitamin D3 receptor (Homo sapiens) (UniProt P11473); experiment: qHTS assay for small molecule agonists of vitamin D receptor signaling (AID 588543; calls by dose curve); conditions: HEK293T VDR-UAS-bla, beta-lactamase ratio, 16 h; series mostly up to 76.8 µM
# Method in brief: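 β-lactamase reporter, VDR-UAS-bla HEK293T, agonist mode. Cells plated 5 h at 37 °C, compound titration 16 h at 37 °C, CCF4 dye 2 h RT, ratio 460/530 nm. Hill fit → EC50, efficacy vs 50 nM 1α,25-(OH)2D3.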
# [12] = qHTS assay for small molecule agonists of retinoid X receptor alpha signaling (AID 588544; calls by dose curve); conditions: HEK293T RXRa-UAS-bla, beta-lactamase reporter, 18 h; 530 nm emission
# [13] = target: Retinoic acid receptor RXR-alpha (Homo sapiens) (UniProt P19793); experiment: as above; conditions: HEK293T RXRa-UAS-bla, beta-lactamase reporter, 18 h; series mostly up to 76.7 µM
# [14] = target: Thyroid hormone receptor beta (Homo sapiens) (UniProt P10828); experiment: qHTS assay for small molecule agonists of thyroid hormone receptor beta signaling (AID 588545; calls by dose curve); conditions: TR-UAS-bla GripTite HEK 293, beta-lactamase ratio, agonist mode, 18 h, percent of T3 response, DMSO as zero; series mostly up to 76.7 µM
# Method in brief: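 Stimulation of a TR-driven beta-lactamase reporter was quantified in GripTite HEK 293 cells. Compound series ran for 18 hrs; curves were normalized to T3 and DMSO controls and fitted to yield EC50.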
# [15] = qHTS assay for small molecule antagonists of retinoid X receptor alpha signaling (AID 588546; active means well fitted inhibition curve with a large enough effect in the signal ratio, with a control signal flat, not every such curve was filed as active; the % refers to the signal ratio;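 further: cells stimulated with 9-cis-retinoic acid as agonist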); conditions: HEK293T RXRa-UAS-bla, beta-lactamase ratio, antagonist mode; measured here: W530 green channel, cytotoxicity proxy
# Method in brief: (§1)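 Beta-lactamase reporter inhibition, read as CCF4 fluorescence ratio (ex 405, em 460/530 nm) after 2 h at RT. HEK293T UAS-bla cells, 2500/well, were stimulated with 9-cis-RA at 500 or 100 nM final alongside test compound for 18 h at 37 C.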
# [16] = target: Retinoic acid receptor RXR-alpha (Homo sapiens) (UniProt P19793); experiment: as above; conditions: HEK293T RXRa-UAS-bla, beta-lactamase ratio, antagonist mode
# Method in brief: as §1
# [17] = target: Thyroid hormone receptor beta (Homo sapiens) (UniProt P10828); experiment: qHTS assay for small molecule antagonists of thyroid hormone receptor beta signaling (AID 588547; active means well fitted inhibition curve with a large enough effect in the signal ratio, with a control signal flat, not every such curve was filed as active; the % refers to the signal ratio;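 further: cells stimulated with 0.4 nM T3 agonist during compound exposure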); conditions: TR-UAS-bla HEK293, beta-lactamase ratio, antagonist mode, 18 h
# Method in brief: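 TR-UAS-bla GripTite HEK293 cells in 2% charcoal/dextran FBS medium; compounds 0.59 nM to 92 uM with T3 at 0.4nM final, 18 h at 37 C. Beta-lactamase read by CCF4 fluorescence (460/530 nm); Hill fits gave IC50 and efficacy.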
# [18] = target: Voltage-gated inwardly rectifying potassium channel KCNH2 (Homo sapiens) (UniProt Q12809); experiment: qHTS Assay for Small Molecule Inhibitors of the Human hERG Channel Activity (AID 588834); conditions: U2OS BacMam hERG, FluxOR thallium flux fluorescence; series mostly up to 46.1 µM;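 further: top concentration of the series differs between compounds; lower thallium flux fluorescence means stronger hERG block; nearly all actives have a fitted effect of over 50% in size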
# Method in brief: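 Concentration-response qHTS measuring drop in thallium-sensitive dye signal. U2OS cells carrying BacMam hERG; compound exposure ~10 min, then stimulation buffer and 2 min read at 1 sec intervals.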
# [19] = qHTS assay for small molecule agonists of the antioxidant response element (ARE) signaling pathway (AID 651741; active means well fitted activation curve with a large enough effect in the signal ratio; the % refers to the signal ratio; further: potency means the concentration at half of the fitted maximal effect); conditions: HepG2 ARE-bla reporter, beta-lactamase FRET ratio, 16 h; series mostly up to 96 µM
# Method in brief: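 CellSensor ARE-bla HepG2 cells (2,000/well) carrying ARE-driven beta-lactamase, exposed 16 h at 37 C. LiveBLAzer B/G FRET substrate added for 2 h at room temperature; fluorescence intensity read.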
# [20] = qHTS assay for small molecule activators of the nuclear factor-kappa B (NF-kB) signaling pathway (AID 651749; active means well fitted activation curve with a large enough effect in the signal ratio; the % refers to the signal ratio); conditions: NF-kB-bla ME-180 cells, beta-lactamase FRET ratio, 16 h; stronger effect = higher value
# Method in brief: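 NF-kB-bla ME-180 cells carrying a beta-lactamase reporter under an NF-kB response element, 2,000 cells/well, exposed to compound for 16 hr at 37C; FRET-based beta-lactamase fluorescence read-out of pathway activation.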
# Chain of Thyroid hormone receptor beta (Homo sapiens) (P10828 whole entry, looked up): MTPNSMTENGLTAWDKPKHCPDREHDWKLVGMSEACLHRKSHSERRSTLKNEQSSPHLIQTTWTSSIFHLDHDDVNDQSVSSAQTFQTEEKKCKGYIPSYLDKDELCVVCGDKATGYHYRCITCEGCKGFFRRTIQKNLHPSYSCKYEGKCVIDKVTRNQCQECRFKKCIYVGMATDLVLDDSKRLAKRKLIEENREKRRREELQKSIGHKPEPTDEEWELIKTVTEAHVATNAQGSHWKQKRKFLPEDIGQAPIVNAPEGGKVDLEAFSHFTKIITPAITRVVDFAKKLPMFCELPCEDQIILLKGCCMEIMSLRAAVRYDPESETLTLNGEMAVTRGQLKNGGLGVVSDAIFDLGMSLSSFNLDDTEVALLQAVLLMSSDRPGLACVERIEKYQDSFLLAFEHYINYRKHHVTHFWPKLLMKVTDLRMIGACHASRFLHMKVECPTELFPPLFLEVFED
# Chain of Vitamin D3 receptor (Homo sapiens) (P11473 whole entry, looked up): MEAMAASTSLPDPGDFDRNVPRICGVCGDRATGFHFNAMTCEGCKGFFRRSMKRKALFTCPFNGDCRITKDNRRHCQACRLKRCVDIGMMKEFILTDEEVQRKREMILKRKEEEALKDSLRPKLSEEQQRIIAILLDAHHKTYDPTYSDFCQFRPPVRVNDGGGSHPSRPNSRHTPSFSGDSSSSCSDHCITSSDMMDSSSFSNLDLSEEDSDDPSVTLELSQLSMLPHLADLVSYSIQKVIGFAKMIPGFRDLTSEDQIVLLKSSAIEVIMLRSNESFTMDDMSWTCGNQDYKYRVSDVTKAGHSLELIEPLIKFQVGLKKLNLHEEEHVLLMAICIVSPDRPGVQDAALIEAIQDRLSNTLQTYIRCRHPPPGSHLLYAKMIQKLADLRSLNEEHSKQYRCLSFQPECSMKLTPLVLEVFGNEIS
# Chain of Retinoic acid receptor RXR-alpha (Homo sapiens) (P19793 whole entry, looked up): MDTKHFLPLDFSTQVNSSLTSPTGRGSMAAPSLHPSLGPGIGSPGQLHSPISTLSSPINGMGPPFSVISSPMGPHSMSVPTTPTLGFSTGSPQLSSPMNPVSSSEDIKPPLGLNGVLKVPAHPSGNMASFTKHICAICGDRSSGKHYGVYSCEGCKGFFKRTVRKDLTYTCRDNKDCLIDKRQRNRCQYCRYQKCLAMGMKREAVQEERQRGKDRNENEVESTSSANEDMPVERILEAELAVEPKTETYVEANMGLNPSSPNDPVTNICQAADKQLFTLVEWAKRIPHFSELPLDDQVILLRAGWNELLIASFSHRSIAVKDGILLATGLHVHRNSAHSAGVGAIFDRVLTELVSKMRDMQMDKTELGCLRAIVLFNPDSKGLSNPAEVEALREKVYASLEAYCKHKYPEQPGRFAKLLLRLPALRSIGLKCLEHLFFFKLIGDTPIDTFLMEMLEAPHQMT
# Chain of Peroxisome proliferator-activated receptor gamma (Homo sapiens) (P37231 whole entry, looked up): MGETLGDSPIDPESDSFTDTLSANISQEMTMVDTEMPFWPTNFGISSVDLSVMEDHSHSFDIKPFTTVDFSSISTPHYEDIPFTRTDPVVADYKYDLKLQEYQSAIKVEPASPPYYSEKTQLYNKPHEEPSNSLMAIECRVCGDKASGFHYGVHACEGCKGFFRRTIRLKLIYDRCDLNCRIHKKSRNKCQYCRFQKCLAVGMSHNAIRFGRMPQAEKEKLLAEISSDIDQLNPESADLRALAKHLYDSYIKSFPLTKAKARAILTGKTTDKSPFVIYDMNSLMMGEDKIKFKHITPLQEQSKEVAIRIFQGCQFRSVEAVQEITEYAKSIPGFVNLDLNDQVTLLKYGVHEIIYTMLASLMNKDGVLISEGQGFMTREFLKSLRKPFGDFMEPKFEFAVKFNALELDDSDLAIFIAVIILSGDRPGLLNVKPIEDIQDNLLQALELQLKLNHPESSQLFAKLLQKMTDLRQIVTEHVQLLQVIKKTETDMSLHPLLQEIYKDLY
# Chain of Voltage-gated inwardly rectifying potassium channel KCNH2 (Homo sapiens) (Q12809 whole entry, looked up): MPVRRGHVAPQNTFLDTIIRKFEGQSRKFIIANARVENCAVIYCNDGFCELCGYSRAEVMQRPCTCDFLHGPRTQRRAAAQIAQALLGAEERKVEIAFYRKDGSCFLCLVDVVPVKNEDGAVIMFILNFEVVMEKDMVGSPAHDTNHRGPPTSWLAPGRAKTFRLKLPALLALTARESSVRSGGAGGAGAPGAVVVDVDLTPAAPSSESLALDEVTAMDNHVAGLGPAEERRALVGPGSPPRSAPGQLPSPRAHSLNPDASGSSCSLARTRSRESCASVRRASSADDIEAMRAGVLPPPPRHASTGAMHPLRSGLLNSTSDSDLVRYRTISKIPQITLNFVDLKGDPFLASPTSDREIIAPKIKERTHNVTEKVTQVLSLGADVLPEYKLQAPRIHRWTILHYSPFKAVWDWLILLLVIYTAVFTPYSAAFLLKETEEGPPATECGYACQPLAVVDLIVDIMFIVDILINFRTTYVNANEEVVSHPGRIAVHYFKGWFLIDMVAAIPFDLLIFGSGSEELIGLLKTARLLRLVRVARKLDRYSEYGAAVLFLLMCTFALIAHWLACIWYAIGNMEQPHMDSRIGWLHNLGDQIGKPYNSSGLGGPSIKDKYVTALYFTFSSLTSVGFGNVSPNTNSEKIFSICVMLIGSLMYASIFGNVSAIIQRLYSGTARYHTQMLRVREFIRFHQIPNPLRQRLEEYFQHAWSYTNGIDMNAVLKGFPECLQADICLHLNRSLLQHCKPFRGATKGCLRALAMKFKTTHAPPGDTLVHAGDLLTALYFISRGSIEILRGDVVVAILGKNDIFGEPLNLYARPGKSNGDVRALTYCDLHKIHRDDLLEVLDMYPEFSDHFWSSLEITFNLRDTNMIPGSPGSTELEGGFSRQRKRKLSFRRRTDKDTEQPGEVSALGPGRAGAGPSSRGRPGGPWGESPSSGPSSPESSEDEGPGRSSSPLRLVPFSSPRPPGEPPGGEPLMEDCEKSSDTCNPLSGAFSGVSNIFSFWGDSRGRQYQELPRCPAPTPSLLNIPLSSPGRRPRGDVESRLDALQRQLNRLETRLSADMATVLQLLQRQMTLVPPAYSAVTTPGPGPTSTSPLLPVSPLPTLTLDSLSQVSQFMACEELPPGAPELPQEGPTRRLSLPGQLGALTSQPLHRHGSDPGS
SMILES,Potency [1],outcome [2],outcome [3],outcome [4],outcome [5],outcome [6],outcome [7],Potency [8],outcome [9],outcome [10],outcome [11],max response [12],outcome [13],outcome [14],max response [15],max response [16],activity change % (negative = inhibition) [17],Potency [18],Potency [19],activation [20]
Cc1occc(=O)c1O,> 92 µM (inactive),inactive,inactive,inactive,inactive,inactive,inactive,inactive,inactive,inactive,inactive,-12.3%,inactive,inactive,-0.914%,-8.46% (inactive),-20.8% (inactive),inactive,inactive,-0.401% (inactive)
CC1=CC(=O)CC(C)(C)C1(O)/C=C/C(C)=C\C(=O)O (stereo not given),> 92 µM (inactive),inactive,inactive,inactive,inactive,inactive,inactive,inactive,inactive,inactive,inactive,-10.1%,inactive,inactive,-3.21%,0.0259% (inactive),-6.36% (inactive),inactive,37.6 µM (active),1.73% (inactive)
